For twelve compounds, growth results are on record in PubChem BioAssay (NCI).

Some test systems named below: HCT-15 colon; HT29 colon; SNB-75 CNS; SNB-19 CNS; U251 CNS; PC-3 prostate; SK-MEL-5 melanoma; UACC-62 melanoma; LOX IMVI melanoma; SK-MEL-28 melanoma.
What all share (assay): NCI-60 one-dose screen, 48 h (100 = growth as untreated, 0 = no growth, -100 = all killed)
Conditions in all cases: 10 µM unless noted

SMILES strings stand for the structures. The panel holds about 83,000 compounds, 20% with a hit somewhere; the sample as a whole holds those more often.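 Results are percent growth after 48 hours of single-concentration exposure. 100 means growth as in untreated cells, lower positive values show inhibition; negative values down to -100 show cell death.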 Unmarked numbers belong to inactive results. Active and inactive are the calls of the source. The calls were made as follows: active = growth percent below 10; inactive = the rest.

For `O=C1/C(=C/c2cccc3c2OCO3)Cc2c(F)cc(Br)cc21`, the growth is 102% with HCT-15 colon; 118% with HT29 colon; 97.1% with SNB-75 CNS; 103% in the assay with SNB-19 CNS; 105% in the assay on U251 CNS; 107% with PC-3 prostate. Besides, the growth is 101% in the assay with SK-MEL-5 melanoma, 91.8% in the assay on UACC-62 melanoma, 99.8% with LOX IMVI melanoma and 115% in the assay on SK-MEL-28 melanoma.

`Cc1ccccc1Nc1nnc(-c2c[nH]c3ccccc23)o1`: the growth with HCT-15 colon is 16.8%; in the assay with HT29 colon it was 2.95% (active); with SNB-75 CNS, 26%; in the assay on SNB-19 CNS, 41%; with U251 CNS it was 11.8%; in the assay on PC-3 prostate, 37.6%. Also, the growth with SK-MEL-5 melanoma is -17% (active); with UACC-62 melanoma it was 28.4%; with LOX IMVI melanoma, 29.1%; in the assay on SK-MEL-28 melanoma, 61.3%.

As for `Cc1cnc2ccc(Oc3ccccc3-c3ccccc3)nn12`, the growth with HCT-15 colon is 103%; in the assay with HT29 colon, 108%; with SNB-75 CNS it was 126%; in the assay on SNB-19 CNS it was 99.7%; in the assay with U251 CNS, 100%; in the assay with PC-3 prostate, 105%. Further, the growth in the assay with SK-MEL-5 melanoma is 107%; in the assay with UACC-62 melanoma, 101%; with LOX IMVI melanoma it was 97.9%; in the assay with SK-MEL-28 melanoma it was 113%.

Turning to `CS(=O)(=O)Nc1cncc(-c2ccc3ncnc(NCc4ccccc4)c3c2)c1`, the growth was 64.3% in the assay on HCT-15 colon; 65.1% in the assay on HT29 colon; 5.11% (active) in the assay on SNB-75 CNS; 39% in the assay with SNB-19 CNS; 22.1% in the assay on U251 CNS; 42.1% in the assay on PC-3 prostate. The growth is -82.9% (active) in the assay with SK-MEL-5 melanoma, 29.2% in the assay on UACC-62 melanoma, 35.9% in the assay on LOX IMVI melanoma and 40.3% with SK-MEL-28 melanoma.

Turning to `N#Cc1cc(-c2ccc3ncnc(N4CCc5cc(F)c(Cl)cc54)c3c2)cnc1N`, the growth in the assay on HCT-15 colon was 23.3%; with HT29 colon, 34.2%; in the assay with SNB-75 CNS it was 24.9%; in the assay on SNB-19 CNS, 57.9%; in the assay with U251 CNS, 57%; with PC-3 prostate it was 33.8%. Moreover, the growth is 55.9% with SK-MEL-5 melanoma, 56.7% in the assay on UACC-62 melanoma, 28.4% in the assay with LOX IMVI melanoma and 61.2% in the assay on SK-MEL-28 melanoma.

For `CN1C(=O)C2(C(C#N)=C(c3ccc(Cl)cc3)Nc3c2c(-c2ccccc2)nn3-c2ccccc2)c2ccccc21` (stereo not given), the growth in the assay with HCT-15 colon is 87.6%; in the assay on HT29 colon it was 85.2%; with SNB-75 CNS it was 69.4%; in the assay with SNB-19 CNS it was 87%; in the assay on U251 CNS, 102%; in the assay on PC-3 prostate it was 85.8%. In addition, the growth in the assay with SK-MEL-5 melanoma was 88.1%; in the assay on UACC-62 melanoma, 69.5%; in the assay with LOX IMVI melanoma, 55.3%; with SK-MEL-28 melanoma, 94.2%.

Consider `CC(=O)c1c2c(c3ccc4c5ccccc5ccc4n13)C(=O)c1ccccc1C2=O`, for which the growth in the assay with HCT-15 colon was 81.6%; in the assay with HT29 colon, 107%; in the assay with SNB-75 CNS it was 93.8%; in the assay on SNB-19 CNS it was 65.4%; in the assay with U251 CNS, 82.9%; with PC-3 prostate, 77.5%. The growth is 63.7% in the assay with SK-MEL-5 melanoma, 87% with UACC-62 melanoma, 64.5% in the assay on LOX IMVI melanoma and 101% in the assay on SK-MEL-28 melanoma.

On to `CCC(=O)c1c2c(c3ccc4c5ccccc5ccc4n13)C(=O)c1ccccc1C2=O`, for which the growth in the assay on HCT-15 colon is 66.8%; in the assay with HT29 colon, 94.2%; in the assay with SNB-75 CNS, 113%; in the assay with SNB-19 CNS, 66.7%; in the assay on U251 CNS it was 90.4%; with PC-3 prostate it was 77.1%. Also, the growth in the assay with SK-MEL-5 melanoma was -23.6% (active); with UACC-62 melanoma, 54.9%; in the assay on LOX IMVI melanoma, 50.1%; in the assay on SK-MEL-28 melanoma, 76.4%.

As for `N#CC1=C(c2cccs2)Nc2c(c(-c3ccccc3)nn2-c2ccccc2)C12C(=O)Nc1ccc(Br)cc12` (stereo not given), the growth in the assay on HCT-15 colon is -6.66% (active); in the assay on HT29 colon, -32.8% (active); with SNB-75 CNS it was -39.5% (active); with SNB-19 CNS, 7.99% (active); in the assay with U251 CNS, -47.8% (active); in the assay with PC-3 prostate, -3.33% (active). Besides, the growth in the assay on SK-MEL-5 melanoma is 0.371% (active); with UACC-62 melanoma, -52.3% (active); with LOX IMVI melanoma it was -11.3% (active); with SK-MEL-28 melanoma, -69.6% (active).

`O=C(N/N=C/c1c[nH]c2ccccc12)Nc1ccc(F)c(Cl)c1`: the growth is 20.2% in the assay with HCT-15 colon; 33.5% in the assay on HT29 colon; 48% in the assay with SNB-75 CNS; 73.4% with SNB-19 CNS; 42.2% in the assay with U251 CNS; 43.3% with PC-3 prostate. The growth in the assay on SK-MEL-5 melanoma was 34%; in the assay with UACC-62 melanoma it was 48.6%; in the assay with LOX IMVI melanoma, 4.2% (active); in the assay with SK-MEL-28 melanoma, 58.8%.

`CCCn1c(NC(=O)c2cccc(C(N)=O)c2)nc2ccc(CN3CCCCC3)cc21`: the growth in the assay with HCT-15 colon is 67.1%; in the assay on HT29 colon, 91%; with SNB-75 CNS it was 128%; in the assay with SNB-19 CNS it was 111%; in the assay with U251 CNS it was 106%; in the assay on PC-3 prostate it was 63.2%. The growth in the assay with SK-MEL-5 melanoma was 102%; in the assay with UACC-62 melanoma, 113%; in the assay on LOX IMVI melanoma, 93.4%; with SK-MEL-28 melanoma, 106%.

For the compound `COc1ccc(N=Nc2c(N)nn3c(-c4cc5ccccc5oc4=O)ccnc23)cc1`, the growth in the assay on HCT-15 colon was 64.9%; in the assay on HT29 colon, 50.7%; in the assay with SNB-75 CNS, 33.6%; with SNB-19 CNS, 19.8%; in the assay with U251 CNS, 28.5%; in the assay on PC-3 prostate, 70.7%. Besides, the growth is 24% with SK-MEL-5 melanoma, 47.7% in the assay with UACC-62 melanoma, 57.2% with LOX IMVI melanoma and 45.4% in the assay on SK-MEL-28 melanoma.
